Shown are actives, neighbours in structure and some others; about 1.4% of the full set was active somewhere.
AmpC detergent: AmpC beta-lactamase inhibition with detergent present | P00811 | AmpC hydrolysis of nitrocefin, absorbance 480 nm, 0.01% Triton | Potency, µM (doses to about 114 µM), usual class: inhibitors | 370,000 tested, 0.041% active | AID 485294; also: nearly all actives have a fitted effect of over 25% in size
Target sequence (P00811 whole entry, looked up): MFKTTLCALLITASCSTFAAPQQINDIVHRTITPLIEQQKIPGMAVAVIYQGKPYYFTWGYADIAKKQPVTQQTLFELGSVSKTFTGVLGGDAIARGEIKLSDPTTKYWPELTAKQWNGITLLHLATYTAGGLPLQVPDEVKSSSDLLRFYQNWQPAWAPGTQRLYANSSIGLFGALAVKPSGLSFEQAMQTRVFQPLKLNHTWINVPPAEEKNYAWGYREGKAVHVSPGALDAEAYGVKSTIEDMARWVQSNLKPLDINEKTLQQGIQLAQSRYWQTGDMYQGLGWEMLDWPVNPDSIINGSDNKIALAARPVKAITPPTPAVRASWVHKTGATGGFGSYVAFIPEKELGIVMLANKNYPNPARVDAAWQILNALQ
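20 mM phosphate pH 7.0 + 0.01% (detergent screen) or 0.0001% Triton X-100; 5.3 nM AmpC reagent; cpd preinc 15 min RT; nitrocefin (800 uM stock) to start; A480 q20 s × 4 min; Activity was normalised to no-enzyme and no-compound control wells.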
VACV Venus inh: inhibitors of vaccinia virus (Venus reporter); Potency, µM (doses to about 36.5 µM), usual class: inhibitors; Vaccinia virus Venus reporter expression, fluorescence; AID 720580; 330,000 tested, 0.46% active; calls by dose curve; tested in A549 cells; also: nearly all actives have a fitted effect of over 30% in size
AmpC no deterg: inhibitors of E. coli AmpC beta-lactamase without detergent | AmpC nitrocefin hydrolysis, absorbance 480 nm, 0.0001% Triton | Potency, µM (highest dose often 57.1 µM), usual class: inhibitors | 330,000 tested, 0.52% active | AID 485341; also: nearly all actives have a fitted effect of over 20% in size
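AmpC (5.3 nM in the dispensed reagent) in 20 mM phosphate pH 7.0 with 0.01% (detergent screen) or 0.0001% Triton X-100 was preincubated with compounds for 15 min at room temperature. Nitrocefin was then added from an 800 uM solution, and hydrolysis was followed at 480 nm.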
SARS PLpro yeast: SARS-CoV PLP inhibition in yeast | S. cerevisiae expressing SARS-CoV PLpro, growth rescue | Potency, µM (top dose mostly 32.9 µM), actives largely listed as activators | 330,000 tested, 0.19% active | AID 485353; calls by dose curve; also: nearly all actives have a fitted effect of over 55% in size
Vaccinia mCherry: vaccinia inhibition (mCherry reporter) | Vaccinia virus mCherry reporter infection, fluorescence | Potency, µM (series often up to 36.5 µM), usual class: inhibitors | 310,000 tested, 0.63% active | AID 720579; calls by dose curve; tested in A549 cells; also: nearly all actives have a fitted effect of over 35% in size
AMA1 RON2 block: disrupts binding of P. falciparum AMA1 to RON2 | AlphaScreen AMA1-biotinylated RON2 peptide binding | Potency, µM (top dose mostly 58.2 µM), most hits filed as inhibitors | 360,000 tested, 0.2% active | AID 720542; also: nearly all actives have a fitted effect of over 45% in size
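AMA1 (3D7) with his tag at 25 nM final met compounds first, then biotinylated RON2 peptide at 25 nM; detection used donor plus acceptor beads, 10 µg/mL apiece, read by AlphaScreen after 30 min at room temperature.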
Large screens that a line does not name were inactive. Unless noted, calls follow the shape of the dose curve; as a rule, active = well fitted curve in the direction sought with a large enough effect; inconclusive = small, poorly fitted or top-dose-only effect, or another doubt; inactive = no such curve, though single readings can be large; an effect the other way counts as inactive or inconclusive.

COc1cccc(OC)c1-c1cc(CCCc2cc(-c3c(OC)cccc3OC)nc3ccccc23)c2ccccc2n1	VACV Venus inh inconclusive, Vaccinia mCherry 10µM (no result: AmpC detergent, AmpC no deterg, SARS PLpro yeast, AMA1 RON2 block)
CC(C)[C@H]1COCCS(=O)(=O)N1Cc1ccc(Cl)cc1	VACV Venus inh inconclusive, Vaccinia mCherry 25.1µM
NC(=O)c1ccsc1NC(=O)COC(=O)COc1ccccc1[N+](=O)[O-]	AmpC detergent 56µM (no result: VACV Venus inh, Vaccinia mCherry)
CCCc1nc2c(=O)n(C)c(=O)nc-2n(C)n1	VACV Venus inh 1µM, Vaccinia mCherry inconclusive
COc1ccc2cc(CCNC(=O)c3ccc4c(c3)OCO4)c(=O)[nH]c2c1	AmpC detergent inconclusive, AmpC no deterg 2.8µM
COc1ccccc1-c1cc2c(c(OC)c1)OCCN(C(=O)Cn1nc(-c3ccccc3)c3ccccc3c1=O)C2	none (no result: AmpC detergent, AmpC no deterg, SARS PLpro yeast, AMA1 RON2 block)
COc1cccc(/C=N/Nc2ccc([N+](=O)[O-])cn2)c1O	VACV Venus inh inconclusive, Vaccinia mCherry 1.1µM
O=C(Nc1cccc(-c2ccc(N3CCOCC3)nn2)c1)c1ccc(Cl)cc1	AmpC detergent inconclusive, AmpC no deterg 32µM
O=C(CCS(=O)(=O)c1ccc(Br)cc1)Nc1ccc(Cl)c(C(F)(F)F)c1	VACV Venus inh inconclusive, Vaccinia mCherry 11.2µM (no result: AmpC no deterg, SARS PLpro yeast, AMA1 RON2 block)
CCOC(=O)c1sc(=S)n(-c2ccc(OC)cc2)c1C	none
Cn1ncnc2c(=O)n(C)c(=O)nc1-2	AmpC detergent inconclusive (no result: VACV Venus inh, Vaccinia mCherry)
Cc1nc(S/C(=C\c2ccc(-c3ccc(C(=O)O)c(Cl)c3)o2)C(=O)O)n[nH]1	AMA1 RON2 block 17.8µM (no result: VACV Venus inh, Vaccinia mCherry)
Cc1ccccc1-c1nc2c(=O)n(C)c(=O)nc-2n(C)n1	VACV Venus inh 0.891µM, Vaccinia mCherry 2.82µM (no result: AmpC detergent, AmpC no deterg, SARS PLpro yeast, AMA1 RON2 block)
COc1ccc(N2C(=O)[C@@H]3C[C@H]2CN3Cc2cccn2-c2ccccn2)cc1Cl	none (no result: AmpC detergent, AmpC no deterg, SARS PLpro yeast, AMA1 RON2 block)
CCCC[C@H]1COCCS(=O)(=O)N1Cc1ccc(F)cc1	none
CN(C)c1ccc(NC(=O)Nc2ccc3c(c2)c(=O)n(C)n3-c2ccccc2)cc1	AMA1 RON2 block 20µM (no result: AmpC detergent, AmpC no deterg, SARS PLpro yeast)
O=C(NCCc1nnc2n1CCN(Cc1ccsc1)CC2)c1ccc(F)cc1	none (no result: AmpC detergent, AmpC no deterg, SARS PLpro yeast, AMA1 RON2 block)
CC(C)N1CCC2(CC1)N=C(c1ccc3c(c1)OCO3)CC(c1cc(Cl)ccc1O)N2 (stereo not drawn)	AmpC no deterg 17.8µM (no result: Vaccinia mCherry)
Cn1nc(-c2ccccn2)nc2c(=O)n(C)c(=O)nc1-2	AMA1 RON2 block 8.91µM (no result: VACV Venus inh, Vaccinia mCherry)
CN(C)S(=O)(=O)c1ccc(NC(=O)/C=C/c2ccccc2Cl)cc1	Vaccinia mCherry inconclusive
CN(C)c1ccc(NC(=O)/C=C/c2c(Cl)cccc2Cl)cc1	Vaccinia mCherry 28.2µM, AMA1 RON2 block inconclusive
Cc1ncc2c(c1CNC(=O)c1cncs1)CCN(C(=O)c1cccc(-c3cccc(F)c3)c1)C2	none (no result: AmpC detergent, AmpC no deterg, SARS PLpro yeast, AMA1 RON2 block)
COc1ccc(OC)c(CN2CCOc3ccc(CN4CCC(O)(c5cccnc5)CC4)cc3C2)c1	none (no result: AmpC detergent, AmpC no deterg, SARS PLpro yeast, AMA1 RON2 block)
Cc1ccc(NC(=O)COC(=O)COc2cccc3c2OC(C)(C)C3)cc1C	none (no result: VACV Venus inh, Vaccinia mCherry)
O=C(/C(=N\Nc1ccccc1)Sc1nnnn1-c1ccccc1)c1ccccc1	AmpC detergent inconclusive, AmpC no deterg 1.12µM
O=C(NCc1nnc2n1CCN(Cc1ccc(C(F)(F)F)cc1)CC2)c1ccccn1	none (no result: AmpC detergent, AmpC no deterg, SARS PLpro yeast, AMA1 RON2 block)
Cc1[nH]c2ccccc2c(=O)c1C(=O)/C=C/c1ccccc1	VACV Venus inh inconclusive, Vaccinia mCherry 3.2µM
O=C(Nc1ccc(Cl)c(-c2nc3ccccc3o2)c1)c1cccc2c(Cl)cccc12	none (no result: AmpC no deterg, SARS PLpro yeast, AMA1 RON2 block)
Cc1nn(-c2ccccc2)c(C)c1CC(=O)NCC1Cc2cc(F)cc(-c3cccnc3)c2O1 (stereo not drawn)	none (no result: AmpC detergent, AmpC no deterg, SARS PLpro yeast, AMA1 RON2 block)
CC(=O)OCC1=C(C(=O)O)N2C(=O)[C@@H](NC(=O)Cc3ccccc3)[C@H]2SC1	none (no result: AmpC detergent, AmpC no deterg, SARS PLpro yeast)
Cc1ccccc1C1(CC(=O)N2CCCC(C)C2)CC(=O)N(Cc2cccnc2)C1=O (stereo not drawn)	none (no result: AmpC detergent, AmpC no deterg, SARS PLpro yeast, AMA1 RON2 block)
C/C=C/C(=O)OCC(=O)Nc1ccc(OC)c(Cl)c1	VACV Venus inh 10µM, Vaccinia mCherry 8.9µM
Oc1cc2c(cc1CN1CCN(c3ccc(F)cc3)CC1)OCO2	AmpC detergent inconclusive, Vaccinia mCherry inconclusive, AMA1 RON2 block 31.6µM
O=c1[nH]c(=O)n(C2OC(CO)C(O)C2O)cc1F (stereo not drawn)	VACV Venus inh inconclusive, Vaccinia mCherry 1µM (no result: AmpC detergent, AmpC no deterg, SARS PLpro yeast)
Oc1c(Cl)cc(Cl)cc1/C=N/NC(=S)NC1CC2C=CC1C2 (stereo not drawn)	VACV Venus inh inconclusive, AmpC no deterg 8.91µM, Vaccinia mCherry inconclusive
CCc1cccc2c(N=O)c(O)[nH]c12	AmpC detergent inconclusive
CC(=O)Nc1cccc(NC(=O)Cc2cccs2)c1	none (no result: VACV Venus inh, Vaccinia mCherry)
CCCC[C@H]1COCCS(=O)(=O)N1Cc1ccc(C)cc1	VACV Venus inh 2.24µM, Vaccinia mCherry inconclusive
CN(C)c1ccc(NC(=O)Nc2cccc(Cl)c2)cc1	AmpC detergent inconclusive, AmpC no deterg 5.01µM, AMA1 RON2 block inconclusive (no result: VACV Venus inh, Vaccinia mCherry)
COc1ccc(NC(=O)COc2ccccc2C(=O)Nc2ccccc2)cc1	none (no result: AmpC detergent, AmpC no deterg, SARS PLpro yeast, AMA1 RON2 block)
OC(c1cc(C(F)(F)F)nc2c(C(F)(F)F)cccc12)C1CCCCN1 (stereo not drawn)	VACV Venus inh inconclusive, Vaccinia mCherry inconclusive (no result: SARS PLpro yeast)
O=c1[nH]c(=O)n([C@@H]2O[C@H](CO)[C@@H](O)[C@H]2O)cc1F	VACV Venus inh inconclusive, Vaccinia mCherry 1.12µM (no result: AmpC detergent, AmpC no deterg, SARS PLpro yeast, AMA1 RON2 block)
Nc1nc(=O)n(C2OC(CO)C(O)C2O)cc1F (stereo not drawn)	Vaccinia mCherry 2µM (no result: AmpC detergent, AmpC no deterg, SARS PLpro yeast)
O=[N+]([O-])c1cc(Cl)ccc1Nc1ccccc1	AMA1 RON2 block 14.1µM (no result: VACV Venus inh, Vaccinia mCherry)
Cc1occc1C(=O)Nc1cccc(-c2nc(CNC(=O)c3ccc(N4CCCCC4)cc3)c(C)o2)c1	none (no result: AmpC detergent, AmpC no deterg, SARS PLpro yeast, AMA1 RON2 block)
